Values joined by “and” are separate entries in the source; they are usually repeats but may differ in a detail not shown here. Equal entries are not always repeated. In all, about 67,000 compounds went through this assay and about 40 (0.06%) showed an effect of 50% or more. For the sample, strong results were picked, then their nearest neighbours and some compounds at random.
Target: T1, Coenzyme A biosynthesis bifunctional protein CoaBC (Mycobacterium tuberculosis (strain ATCC 25618 / H37Rv)) (UniProt P9WNZ1)
T1 sequence (whole entry): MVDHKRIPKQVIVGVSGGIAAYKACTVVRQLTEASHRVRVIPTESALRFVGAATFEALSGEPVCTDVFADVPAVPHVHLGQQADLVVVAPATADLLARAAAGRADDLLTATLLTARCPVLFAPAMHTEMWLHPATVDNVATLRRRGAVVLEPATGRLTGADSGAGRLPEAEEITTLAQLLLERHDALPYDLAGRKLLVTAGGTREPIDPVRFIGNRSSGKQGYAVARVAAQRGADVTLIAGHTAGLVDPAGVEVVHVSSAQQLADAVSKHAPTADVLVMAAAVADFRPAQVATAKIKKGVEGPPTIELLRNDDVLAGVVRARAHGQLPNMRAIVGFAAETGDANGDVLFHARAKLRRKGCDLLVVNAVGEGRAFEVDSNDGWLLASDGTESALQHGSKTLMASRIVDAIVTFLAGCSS
Experiment: Biomol Green assay for MtCoaBC inhibitor, OD650 read
Type: functional
Design: scale not given: in the data most compounds retested in dose-response had high values
Conditions: 30 µM

Compound | Percent Effect
Cc1ccccc1CC(=O)N1C[C@@H]2COC[C@]2(CN(C)C)C1 | -10.9%
O=C1COC2(CCN(Cc3ccoc3)CC2)CN1CCn1cccn1 | -3.75%
Cn1cc(CN2C[C@H]3CCC[C@@H](CNc4ncccn4)[C@H]3C2)cn1 | -2.24%
Cc1ccc2[nH]c(CO[C@H]3CN(C(=O)C4CC4)C[C@H]3F)nc2c1 | 5.96%
Cn1cc(N2C(=O)CC[C@@H]3[C@H]2CCN3Cc2ccncc2)cn1 | 0.381%
O=C(c1cscn1)N1C[C@@H]2C[C@@H](c3nnc(C4CC4)o3)O[C@@H]2C1 | 0.38%
O=C(NCCc1cccs1)[C@H]1CO[C@H]2CCN(C3CCC3)C[C@H]2C1 | 6.17%
COCc1nc2cc(NCc3cc[nH]n3)ccc2o1 | 10.3%
COCCC(=O)NC[C@H]1CC[C@H](C(c2ccccn2)N(C)C)CC1 (stereo partly drawn) | -1.84%
COCCNC(=O)C[C@@H]1COC[C@H]2CN(CC3CCOCC3)C[C@@H]12 | -2.48%
Cc1cccc(CN2C[C@H]3CCC[C@@]3(COCc3csc(C)n3)C2)n1 | 3.06%
O=C1CO[C@@H]2CNC[C@H]2N1CC1CC1 | 0%
CCN1C[C@H]2CCN(C(=O)NC)CC[C@H]2S1(=O)=O | 8.02%
COCC(C)N1CCN(CCc2ccc3c(c2)CCO3)CC1 (stereo not drawn) | 4.17%
O=C(COCCOc1ccccc1)NC1CCN(C(=O)C2CC2)CC1 | -27.3%
CCOCCN1CCN(CCc2ccc3c(c2)CCO3)CC1 | -14.1%
CC(=O)Nc1ccc(Oc2ccc(CN3CCCC3)cc2F)cc1 | 9.5%

Compound | Percent Effect
Cc1cc(N2CCC(O)CC2)nc(C)n1 | 11.1%
O=C(c1ccncc1)N1C[C@@H](OCc2cccnc2)[C@H]2OCCC[C@H]21 | 4.2%
COCCC(Cc1cccc(Br)c1)C(N)=O (stereo not drawn) | 4.72%
CC(C)N1[C@H](Cn2cncn2)C[C@@H]2CN(Cc3nccn3C)CC[C@@H]21 | 4.19%
CN(C)c1ncc2c(n1)CN(C1CC(C)(C)NC(C)(C)C1)C2=O | 0.231%
Cc1noc([C@H]2C[C@@H]3CCN(CC4CCOCC4)C[C@H]3O2)n1 | 14.2%
Cc1ccc(-n2cc(S(=O)(=O)Nc3cccc(C(=O)O)c3C)cn2)cc1 | 0.726%
CC(=O)N1[C@H](Cn2cncn2)C[C@@H]2CN(c3ccc(C)nn3)CC[C@@H]21 | 6.82%
CNC(=O)[C@H]1C[C@@H]2CN(Cc3cccnc3OC)C[C@@H]2N1C(C)C | 1.06%
CC1CCN(C[C@H]2CN3CC[C@H]2C[C@@H]3CNC(=O)c2ccco2)CC1 | -15.2%
CCOCC1CN(C(=O)C2=CCCC2)Cc2cnn(CC)c21 (stereo not drawn) | 12.8%
O=C(NC1CCN(C2CC2)CC1)c1cn(-c2ccc(Cl)cc2)nn1 | 3.19%
CC1CCCN(C(=O)c2csc(S(N)(=O)=O)c2)CC1 (stereo not drawn) | -0.441%
O=S(=O)(CCCn1cncn1)Cc1ccc(F)cc1Cl | 96.3% and 94.5%
Cc1cccc(CN2C[C@@H]3OCCN(C)[C@@H]3C2)n1 | 4.44%
CCC1(CNC(=O)NC(c2nnc3n2CCC3)C(C)C)CCC1 (stereo not drawn) | -3.55%
